Bioassay records: PubChem, National Center for Advancing Translational Sciences (NCATS)
In the library only some 10% were active in any assay of this set; here they are far more common.
CCT chaperon mod: changes cytosolic chaperonin activity | 360,000 compounds, 0.3% hits | activity change, % (test concentration not listed), hits read low | purified chaperonin ATPase assay, HTRF ADP detection, 30 min; in the data active = activity change below about -30%
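TRiC (40 or 20 nM final, by batch activity) in 30 mM Tris pH 7.4, 100 mM KCl, 5 mM MgCl2, 1 mM DTT was treated with compound at 76 uM single dose, then 10 uM ATP, 30 min at 37 °C. ADP was read by HTRF Transcreener.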
Sfp PPTase inh: Sfp phosphopantetheinyl transferase inhibition. Q9F4F7. Biochemical Sfp PPTase activity, qHTS. Potency, µM, without a hit: largest response in the series, negative = inhibition, most hits filed as inhibitors. 310,000 compounds, 3.5% hits;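 also: the enzyme is Sfp with the accession as filed and its product quenches rhodamine fluorescence; potency is read from the fitted curve at half-maximal effect; 0% = enzyme reaction without inhibitor and -100% = no enzyme wells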
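Step 1, compound plus 15 nM Sfp-PPTase, 15 min, room temperature. Step 2, add rhodamine-CoA (5 uM) and BHQ-2-YbbR (12.5 uM). Step 3, read 525/598 nm fluorescence at 0 and 30 min.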
PLK1 PBD block: blocks phosphopeptide binding to human PLK1 polo-box domain; P53350; Plk1 PBD binding of FITC phosphopeptide, fluorescence polarization; Potency, µM, for inactives: max response, negative = inhibition, most hits filed as inhibitors; 360,000 compounds, 2.8% hits; AID 720504; also: potency is read from the fitted curve at half-maximal effect; series mostly up to about 57 µM; nearly all actives have a fitted effect of over 65% in size
Mm-Cpn inhibitor: inhibitors of Methanococcus maripaludis chaperonin TRiC (MmCpn) | Potency, µM (titrated, usually from 76.9 µM), for inactives: at the top dose activity, negative = inhibition, usual class: inhibitors | purified Mm-Cpn ATPase, ADP Transcreener TR-FRET | 330,000 compounds, 0.031% hits; also: potency is read from the fitted curve at half-maximal effect; nearly all actives have a fitted effect of over 80% in size
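Compound-treated chaperonin, 25 nM final, turns over 10 uM ATP at 37°C for 30 min following a 10 min preincubation; ADP generated competes with ADP-d2 for Eu-cryptate antibody, lowering FRET.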
G9a inh: blocks human histone lysine methyltransferase G9a. Q96KQ7. G9a H3K9 monomethylation, AlphaScreen, 2 h. Potency, µM (doses to about 102 µM), for the others: at the highest dose activity, negative = inhibition, actives largely listed as inhibitors. 350,000 compounds, 8.8% hits; also: potency is read from the fitted curve at half-maximal effect; nearly all actives have a fitted effect of over 75% in size
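Step 1: enzyme (final 20 nM) with compound, 15 min RT. Step 2: substrate peptide 500 nM and SAM 20 uM, 2 h RT. Step 3: anti-H3K9me1 antibody and AlphaScreen beads, 10 min, then plate read.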
VDR inh: inhibitors of human vitamin D receptor; P11473; VDR-SRC2-3 peptide fluorescence polarization, 2 h; Potency, µM, for inactives: max response, negative = inhibition, hits mostly inhibitors; 400,000 compounds, 0.93% hits; also: potency is read from the fitted curve at half-maximal effect
Target sequence (P11473 whole entry, looked up): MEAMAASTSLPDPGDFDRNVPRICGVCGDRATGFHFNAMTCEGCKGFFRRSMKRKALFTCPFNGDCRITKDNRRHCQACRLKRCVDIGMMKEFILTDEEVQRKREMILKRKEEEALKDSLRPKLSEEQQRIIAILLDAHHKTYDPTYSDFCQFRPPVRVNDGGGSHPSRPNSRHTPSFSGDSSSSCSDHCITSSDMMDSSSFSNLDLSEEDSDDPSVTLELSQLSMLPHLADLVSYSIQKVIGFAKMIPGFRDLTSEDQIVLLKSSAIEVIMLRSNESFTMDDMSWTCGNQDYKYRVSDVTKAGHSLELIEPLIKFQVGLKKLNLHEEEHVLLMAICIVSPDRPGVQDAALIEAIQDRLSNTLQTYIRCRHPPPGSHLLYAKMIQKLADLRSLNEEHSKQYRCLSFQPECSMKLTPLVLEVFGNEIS
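Two reagent solutions held at 4 deg C in the dark were dispensed, compounds pinned at 23 nl, and the mixture incubated 2 h at room temperature. Read-out: fluorescence polarization of VDR–SRC2-3 peptide binding.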
Active calls of the source: *; ? = inconclusive; . = not tested or not shown; [ ] = dose if it differs, or a comment. Unless noted, calls follow the shape of the dose curve; as a rule, active = well fitted curve in the direction sought with a large enough effect; inconclusive = small, poorly fitted or top-dose-only effect, or another doubt; inactive = no such curve, though single readings can be large; an effect the other way counts as inactive or inconclusive. Unless noted, % is scaled to controls: 0 for no effect and ±100 for the full control effect.

SMILES	CCT chaperon mod	Sfp PPTase inh	PLK1 PBD block	Mm-Cpn inhibitor	G9a inh	VDR inh
O=C(CCN1C(=O)/C(=C/c2ccc(Cl)cc2)SC1=S)NCCCn1ccnc1	-4.9	2.6%	-9.3%	3.7%	?	-11.9%
O=C(O)C1CC=CCC1C(=O)NNc1ccccc1 (configuration not stated)	-0.9	17.5%	-17.3%	-3.4%	14.1µM*	-12.2%
CC(C)C1CC(O)(C2(O)CCCCC2)ON1 (configuration not stated)	0.3	15.3%	3.36µM*	0.0%	-26.9%[59 µM]	-25.2%
Cn1cccc1Cc1nnc(SCC(=O)Nc2ccc(F)cc2F)n1-c1ccc(F)cc1	-0.3	-2.7%	-1.2%	-1.8%	-1.4%[59 µM]	-7.1%
O=C(CCCCn1c(=O)c2ccccc2n(Cc2ccccc2Cl)c1=O)NCc1ccc2c(c1)OCO2	.	.	.	.	-5.2%[59 µM]	24.3%
O=C1CC(c2ccccc2)Cc2[nH]c(=O)c(C(=O)Nc3cccc(F)c3)cc21 (configuration not stated)	.	.	.	.	20.0%[59 µM]	-1.1%
Cc1ccccc1CNC(=O)CCC(=O)N1CC2CCCN2c2ccccc21 (configuration not stated)	.	.	.	.	-24.8%[59 µM]	-11.9%
O=C(CNCc1ccccn1)N1CCc2ccccc2C1	-43.6*	-22.8%	-9.7%	-0.7%	-106.6%[59 µM]	6.0%
Nn1cc(-c2ccccc2)nc1SCC(=O)N1CCN(S(=O)(=O)c2ccccc2)CC1	-1.9	-16.3%	-2.1%	0.9%	25.1µM*	-4.8%
CC(=O)c1c(C)[nH]c(C(=O)CSc2nnc(NC3CC3)s2)c1C	1.2	.	-4.0%	-0.6%	50.1µM*	-15.7%
O=C(Nc1cccs1)Nc1ccccc1Br	-0.1	-11.6%	2.1%	-1.7%	?	-11.2%
COc1ccc(N2CCN(C(=O)C3Cc4ccccc4N3C(C)=O)CC2)cc1 (configuration not stated)	.	.	.	.	-8.1%[59 µM]	4.1%
Cc1ccc(N2CC(c3nnc(NC(=O)c4ccco4)s3)CC2=O)cc1Cl (configuration not stated)	.	.	.	.	12.9%[59 µM]	0.6%
Cc1ccc(NC(=S)Nc2cccc(-c3n[nH]c(=S)o3)c2)cc1	0.9	50.1µM*	?	50.1µM*	50.1µM*	-9.6%
O=C(CNC(=O)Cc1ccccc1)NCC(=O)OCc1ccccc1	-3.3	10.1%	-7.9%	-0.7%	1.2%[2.33 µM]	25.8%
CCOc1ccc(NC(C)C(=O)N/N=C/c2cccs2)cc1 (configuration not stated)	0.6	3.6%	-7.3%	-7.3%	44.7µM*	2.5%
O=[N+]([O-])c1ccc(Cl)c(/C=N/N2CCN(c3ccccc3)CC2)c1	2.2	0.8%	-7.5%	-1.1%	31.6µM*	3.9%
COc1ccc(C2(N3CCN(c4cc(C)ccc4C)CC3)C(=O)c3ccccc3C2=O)cc1	.	.	.	.	?	-0.2%
Clc1cccc(OCCn2ccnc2)c1	0.1	9.2%	15.5%	2.8%	.	-9.8%
COc1ccc(C(=O)Nc2nncs2)cc1S(=O)(=O)N1CCOCC1	0.1	13.3%	-10.2%	1.6%	56.2µM*	-5.5%
Cc1ccc(NC(=S)NNC(=O)c2c([N+](=O)[O-])c(C)nn2C)cc1	0.7	6.5%	-0.4%	3.1%	64.8%[12.7 µM]	12.6%
Cc1ccc(S(=O)(=O)c2c(Nc3cc(C)ccc3C)sc(C(=O)c3ccc4c(c3)OCO4)c2N)cc1	.	.	.	.	6.1%[59 µM]	12.3%
Cc1ccc(C)c(N2C(=N)S/C(=C\c3ccc(-c4ccccc4C(=O)O)o3)C2=O)c1	0.2	-21.4%	?	-5.0%	2.24µM*	-21.3%
Cc1ccc2nc(Cl)c3nnnn3c2c1	0.9	-12.7%	15µM*	-3.3%	-6.0%[59 µM]	?
CC(=O)N1CCc2cc(S(=O)(=O)CCC(=O)Nc3ccc(Cl)cc3F)ccc21	-7.3	-5.9%	?	-2.7%	70.8µM*	-19.8%
Cc1ccc(N2C(=O)[C@@H]3CSC(c4ccc(C(F)(F)F)cc4)N3C2=O)cc1 (some centres not stated)	.	.	.	.	14.0%[59 µM]	6.5%
O=C(CCc1ccccc1)NNC(=O)c1ccc(Cl)cc1	1.3	0.7%	6.9%	-1.3%	.	2.1%
